PubChem BioAssay (NCI)
About 79,000 compounds went through this panel and 15% of them were active in at least one assay; those are over-represented in the sample as a whole. Cut-off read from the data, not from the text of the source: active = growth inhibition above about 70%; inactive = the rest.

Columns and labels:
[1] = NCI Yeast Anticancer Drug Screen. Data for the rad50 strain (AID 155);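 note: 0% = growth of vehicle-only cultures of the same strain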; settings: S. cerevisiae rad50 strain growth inhibition; at 50.0 µM; stronger effect = higher value
Procedure, shortened: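 DNA repair mutant yeast, compound exposure, growth read-out; inhibition is taken relative to vehicle.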

[2] = NCI Yeast Anticancer Drug Screen. Data for the mec2-1 strain (AID 157); settings: S. cerevisiae mec2-1 strain, at 50.0 µM, stronger effect = higher value
Procedure, shortened: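 Cells of the genetically defined mec2-1 yeast strain are incubated with test compound. Inhibition of growth is calculated against vehicle-treated controls.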

[3] = NCI Yeast Anticancer Drug Screen. Data for the sgs1 mgt1 strain (AID 161);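 note: 0% = growth of cultures given vehicle only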; settings: S. cerevisiae sgs1 mgt1 strain, at 50.0 µM, stronger effect = higher value
Procedure, shortened: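 Inhibition of yeast growth, normalised to vehicle-treated controls, is reported for a strain bearing genetic alterations in DNA damage repair.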

[4] = NCI Yeast Anticancer Drug Screen. Data for the cln2 rad14 strain (AID 165);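 note: 0% = growth equal to vehicle treated cultures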; settings: S. cerevisiae cln2 rad14 strain, at 50.0 µM, stronger effect = higher value
Procedure, shortened: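 The screen exposed genetically defined yeast (cln2 rad14) to test compounds and scored growth inhibition relative to vehicle-treated controls.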

[5] = NCI Yeast Anticancer Drug Screen. Data for the bub3 strain (AID 167); settings: S. cerevisiae bub3 mutant strain, at 50.0 µM, stronger effect = higher value
Procedure, shortened: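 In this screen, a yeast mutant lacking normal mitotic checkpoint function is challenged with compound. Relative growth versus vehicle gives the inhibition value.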

[6] = NCI Yeast Anticancer Drug Screen. Data for the mlh1 rad18 strain (AID 175); settings: S. cerevisiae mlh1 rad18 strain growth inhibition; at 50.0 µM; stronger effect = higher value
Procedure, shortened: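 Compound-treated yeast growth, normalised to vehicle controls. Strain bears defined DNA repair mutations.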

Measured: growth inhibition

CCC1CCCCC1O (stereo unspecified)
inactive: [1] 1.6% | [2] -7% | [3] -30.5% | [4] 7.35% | [5] -22.7% | [6] 6.1%

CC(C)(N)CNCC(C)(C)N
inactive: [1] 6.9% | [2] -3.65% | [3] -0.2% | [4] -5.8% | [5] -0.45% | [6] -2.1%

Clc1ccc(-c2nnc(-c3ccc4ccccc4c3)o2)cc1
inactive: [1] -43% | [2] -60.8% | [3] -22.2% | [4] 3.1% | [5] -47.5% | [6] -25.4%

CCS(=O)(=O)Nc1ccc(NS(=O)(=O)CC)cc1
inactive: [1] 39.7% | [2] 11.3% | [3] 29.1% | [4] 16.5% | [5] 17.9% | [6] 25.4%

N#C/C(C(=O)Nc1ccccc1)=C(/N)N1CCCC1
inactive: [1] 18.4% | [2] -15.7% | [3] 1.85% | [4] -5.65% | [5] -14.3% | [6] 25.6%

CCCCS(=O)(=O)CCCCCCl
inactive: [1] 1.55% | [2] -2.95% | [3] -6.25% | [4] -13.5% | [5] -6.45% | [6] 9.55%

Cc1c(C(=O)O)[nH]c2c(Cl)ccc(C)c2c1=O
inactive: [1] -34.2% | [2] -9.15% | [3] 9.5% | [4] -44.5% | [5] 9.8% | [6] 4.75%

CN(C)N=Nc1c(F)cc(F)c(F)c1F
inactive: [1] 4.75% | [2] 3.35% | [3] -9% | [4] -14.2% | [5] 7.3% | [6] -4.05%

O/N=C/c1ccc(O)c(O)c1
inactive: [1] 16.4% | [2] -7.35% | [3] -4.05% | [4] -0.7% | [5] 10.8% | [6] 4.75%

COc1ccc2nc(-c3ccccc3)cc(OCC(=O)O)c2c1
inactive: [1] -30.2% | [2] 21.2% | [3] -7.5% | [4] -13.1% | [5] 10.1% | [6] -15.8%

COc1ccc(NCC(=O)Nn2c(-c3ccccc3)nc3ccccc3c2=O)cc1
inactive: [1] -37% | [2] -48.2% | [3] 4% | [4] 0.4% | [5] 4.15% | [6] -18.4%

Cc1cc(Cl)cc(CN(Cc2ccccc2)Cc2cc(Cl)cc(C)c2O)c1O
inactive: [1] 1.3% | [2] -3.55% | [3] 18.2% | [4] 25.7% | [5] 2% | [6] -6.8%

CC(=O)CC(=O)OC(C)OC(=O)CC(C)=O
inactive: [1] -2.1% | [2] -13.4% | [3] -11.4% | [4] -2.5% | [5] -0.7% | [6] 0.25%

O=S(O)c1cc(Cl)c(O)c(Cl)c1
inactive: [1] -7.1% | [2] 1.3% | [3] -7.05% | [4] -37.5% | [5] -5.1% | [6] -2.75%

COc1cc(-c2cc(=O)c3cc4c(=O)cc(-c5cc(OC)c(OC)c(OC)c5)oc4cc3o2)cc(OC)c1OC
inactive: [1] -11.2% | [2] 1.25% | [3] 11.2% | [4] -75% | [5] -7.7% | [6] -5%

CCCCOC(C)OCCCC
inactive: [1] 9.3% | [2] -6.35% | [3] -3.4% | [4] 5.2% | [5] 5.65% | [6] -17%

OCC(O)C(O)Cc1cnc(C(O)C(O)C(O)CO)cn1 (stereo unspecified)
inactive: [1] 6.65% | [2] 5.65% | [3] -6.95% | [4] -20.2% | [5] -9.45% | [6] 6.4%

CN(N)c1nc2c(N)ncnc2n1C1OC(CO)C(O)C1O (stereo unspecified)
inactive: [1] 25.9% | [2] 24.1% | [3] 30.6% | [4] 13.8% | [5] 30% | [6] 48.3%

CCC(=O)Oc1ccc(CCC(C)=O)cc1OC
inactive: [1] 4.15% | [2] -7.55% | [3] -16.8% | [4] -26.6% | [5] -2.3% | [6] 25.8%

CC1=CC(C)=C(C#N)C2=S=C(c3ccccc3)C(=O)N12
inactive: [1] 6% | [2] 14.8% | [3] 22.5% | [4] 29.1% | [5] 19.9% | [6] 22.1%

O=C(O)c1ccc(NS(=O)(=O)Cc2ccccc2)cc1
inactive: [1] -14.3% | [2] -24.1% | [3] -41.5% | [4] -22.4% | [5] -36.5% | [6] -6.3%

CCOC(=O)c1nc2cc(C(F)(F)F)ccc2nc1Nc1ccc(OC)c(OC)c1
inactive: [1] -18.1% | [2] -6.15% | [3] -16.9% | [4] -12.4% | [5] -12.8% | [6] -14%

Cc1nc(Nc2ccccc2)sc1C(=O)CC(=O)C(=O)NC12CC3CC(CC(C3)C1)C2
inactive: [1] 1.3% | [2] 8.95% | [3] 8.8% | [4] -13.1% | [5] 4.4% | [6] -0.7%

CCN1C(=O)/C(=C/c2ccc(OCC(=O)O)cc2)SC1=S
inactive: [1] -6.9% | [2] -10.9% | [3] 0.35% | [4] -44.9% | [5] -2.2% | [6] -9.65%

N#Cc1cccc(N(C(=O)c2ccccc2)c2ccccc2)n1
inactive: [1] 4.35% | [2] 7.9% | [3] -4.5% | [4] 0.1% | [5] 41% | [6] 24.9%

O=C(/C=C/c1ccco1)c1ccc(NCc2nc3ccccc3[nH]2)cc1
inactive: [1] 40.2% | [2] -7% | [3] 41.5% | [4] 33.9% | [5] 13.8% | [6] 25.8%

O=C(O)CS(=O)(=O)O
inactive: [1] 11.2% | [2] 0.45% | [3] -4.3% | [4] 5.3% | [5] 0.75% | [6] 5.55%

N#C/C(=C\c1ccc(F)cc1)C(=O)O
inactive: [1] 13.2% | [2] 0.8% | [3] -7.9% | [4] 4.2% | [5] 8.5% | [6] 18.4%

CC(=O)Nc1ccc(S(=O)(=O)Nc2c(-c3ccccc3)[nH]c(C)c2C(C)=O)cc1
inactive: [1] 1.65% | [2] 7.85% | [3] -10.3% | [4] -0.65% | [5] 1.65% | [6] 13.8%

O=C(O)c1c(CN2CCOCC2)c(O)c(O)c(O)c1CN1CCOCC1
inactive: [1] -1.2% | [2] 0.15% | [3] -7.1% | [4] -2.3% | [5] 1.3% | [6] 5.5%

COc1ccc(C(c2cc(OC)c(OC)c(OC)c2)N2C(=O)CCC2C(=O)O)cc1 (stereo unspecified)
inactive: [1] -21.6% | [2] -13.6% | [3] -16.6% | [4] -11.8% | [5] -4.15% | [6] -8.3%

FCCN(CCF)Cc1ccc2c(c1)OCO2
inactive: [1] -4.8% | [2] -12.3% | [3] 2.05% | [4] -63.1% | [5] -3.1% | [6] -7.4%

O=C1C(Cl)C(c2ccc(O)cc2)N1n1cnc2ccccc2c1=O (stereo unspecified)
inactive: [1] 56.6% | [2] 37.9% | [3] 59.4% | [4] 31.9% | [5] 32.8% | [6] 36.6%

Nc1ccc(S(=O)(=O)N/N=C/c2ccccc2)cc1
inactive: [1] 10.2% | [2] -0.4% | [3] 12.1% | [4] 34.4% | [5] -34% | [6] 29.8%

O=C(C(=O)c1ccccc1)c1ccccc1
inactive: [1] 9.35% | [2] -0.75% | [3] 11.7% | [4] -22.1% | [5] 9.9% | [6] -1.15%

CC(=O)OC1CC2CC3C(C)CCC3(C2(C)C)C1(C)O (stereo unspecified)
inactive: [1] -12.9% | [2] -0.25% | [3] -0.7% | [4] 0.7% | [5] 11.4% | [6] -11.5%

CCOC(=O)C(C(C)=O)C(c1ccc(OCc2ccccc2)c(C)c1)C(C(C)=O)C(=O)OCC (stereo unspecified)
inactive: [1] 14.7% | [2] 3.9% | [3] 25.9% | [4] 27.1% | [5] 8.55% | [6] 19.9%

CC(C)NC(=O)Nc1ccccc1Cl
inactive: [1] -4.45% | [2] -8.9% | [3] 6.9% | [4] -28.8% | [5] -11.8% | [6] -0.7%

Clc1cc(/C=C/c2ccccc2)c2ccccc2n1
inactive: [1] 25.9% | [2] -0.05% | [3] 12.6% | [4] -7.5% | [5] -4.65% | [6] 22.3%

CCOC(=O)C1CCCCC1C(=O)OCC (stereo unspecified)
inactive: [1] -1.7% | [2] -15.8% | [3] -7.3% | [4] -3.55% | [5] -28.1% | [6] -26.9%

Nc1n[nH]c(=S)s1
inactive: [1] 6.8% | [2] -12.1% | [3] 7.35% | [4] -8.7% | [5] -12.3% | [6] 3.55%
